# Test results taken from the supplement of paper PMC9262897, “Low-cost anti-mycobacterial drug discovery using engineered E. coli” (Nature Communications, 2022).
# Where a name gives a salt, the structure may show the parent alone. ± gives the standard deviation of the averaged measurements.
# Experiments:
# Assay in all cases: growth (OD600 after 10 h); higher = more growth (less inhibition)
# [1] = tested on: E. coli TESEC Alr+ wild-type control; conditions: compound 0.1 mM; raw OD600 reference: median of DMSO wells 0.241, cell-free background 0.041
# Procedure: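 TESEC Mtb Alr E. coli, or the Alr+ wild-type control, in 384-well plates with Prestwick library compounds at 0.1 mM and 1% DMSO, across arabinose induction levels of 1E3 to 1E7 nM. Growth is read as OD600 after 10 h at 37 °C in triplicate biological replicates.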
# [2] = tested on: E. coli TESEC Mtb Asd; conditions: compound 0.1 mM
# Procedure: (§1)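 TESEC E. coli strains in which the native enzyme is deleted and replaced by arabinose-inducible Mtb Asd, DapB, CysH or TrpD, each grown in its selective medium. Strains were screened against the Prestwick library at 0.1 mM and 1% DMSO in 384-well format at low and high arabinose induction. Growth is read as OD600 after 10 h in triplicate.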
# [3] = tested on: E. coli TESEC Mtb DapB; conditions: compound 0.1 mM
# Procedure: as §1
# [4] = tested on: E. coli TESEC Alr+ wild-type control; conditions: compound 0.1 mM; raw OD600 reference: median of DMSO wells 0.49, cell-free background 0.052
# Procedure: (§2)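 TESEC Mtb Alr E. coli (ΔaraC ΔtolC ΔentC Δalr ΔdadX, arabinose-inducible Mtb Alr) or the Alr+ wild-type control strain, grown in defined M9-fructose medium without D-alanine in 96-well plates with Prestwick library compounds at 0.1 mM and 1% DMSO. Low Alr induction is 0.1 µM arabinose and high induction is 10 mM arabinose.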
# [5] = tested on: E. coli TESEC Mtb Alr; conditions: compound 0.1 mM
# Procedure: as §2
# [6] = arabinose induction (level): High, raw OD600 reference: median of DMSO wells 0.331, cell-free background 0.041
# [7] = arabinose induction (level): Low, raw OD600 reference: median of DMSO wells 0.417, cell-free background 0.041
# [8] = arabinose induction (level): High, raw OD600 reference: median of DMSO wells […], cell-free background 0.041
# [9] = arabinose induction (level): Low, raw OD600 reference: median of DMSO wells 0.227, cell-free background 0.041
# [10] = arabinose 100 nM, raw OD600 reference: median of DMSO wells 0.413, cell-free background 0.052
# [11] = arabinose 10000000 nM, raw OD600 reference: median of DMSO wells […], cell-free background 0.052
Compound,growth [1],"growth [2, 6]","growth [2, 7]","growth [3, 8]","growth [3, 9]",growth [4],"growth [5, 10]","growth [5, 11]"
C=CC1=C(C(=O)O)N2C(=O)[C@@H](NC(=O)/C(=N\OCC(=O)O)c3csc(N)n3)[C@H]2SC1 [Cefixime],0.0395 ± 0.00093,0.0679 ± 0.013,0.048 ± 0.004,0.0696 ± 0.022,0.0479 ± 0.0042,0.0448 ± 0.00017,0.0456 ± 0.00035,0.054 ± 0.001
CNC(=C[N+](=O)[O-])NCCSCc1csc(CN(C)C)n1 [Nizatidine],0.241 ± 0.0083,0.368 ± 0.033,0.438 ± 0.012,0.205 ± 0.019,0.228 ± 0.025,0.561 ± 0.066,0.408 ± 0.015,0.342 ± 0.01
Cc1ccc(Cl)c(Nc2ccccc2C(=O)O)c1Cl [Meclofenamic acid sodium salt monohydrate],0.0491 ± 0.00067,0.0702 ± 0.014,0.0796 ± 0.0032,0.118 ± 0.021,0.123 ± 0.016,0.139 ± 0.011,0.0708 ± 0.027,0.0591 ± 0.0032
CC(=O)O[C@]1(C(C)=O)CC[C@H]2[C@@H]3C=C(Cl)C4=CC(=O)CC[C@]4(C)[C@H]3CC[C@@]21C [Chlormadinone acetate],0.15 ± 0.0069,0.12 ± 0.0098,0.0867 ± 0.0071,0.0988 ± 0.0082,0.109 ± 0.029,0.442 ± 0.0057,0.3733 ± 0.0037,0.203 ± 0.03
O=C1CN2Cc3c(ccc(Cl)c3Cl)N=C2N1 [Anagrelide],0.216 ± 0.0042,0.27 ± 0.06,0.423 ± 0.043,0.198 ± 0.011,0.232 ± 0.024,0.536 ± 0.019,0.413 ± 0.011,0.368 ± 0.065
NCCCC(O)(P(=O)(O)O)P(=O)(O)O [Alendronate sodium],0.259 ± 0.0047,0.343 ± 0.043,0.414 ± 0.04,0.214 ± 0.022,0.227 ± 0.019,0.514 ± 0.051,0.422 ± 0.012,0.204 ± 0.023
CCN(CC)CCNC(=O)c1cc(S(C)(=O)=O)ccc1OC [Tiapride hydrochloride],0.249 ± 0.0035,0.295 ± 0.057,0.422 ± 0.045,0.183 ± 0.023,0.218 ± 0.035,0.481 ± 0.087,0.422 ± 0.011,0.361 ± 0.013
CC(=O)OCC(=O)[C@@]12OC3(CCCC3)O[C@@H]1C[C@H]1[C@@H]3CCC4=CC(=O)C=C[C@]4(C)[C@@]3(F)[C@@H](O)C[C@@]12C [Amcinonide],0.185 ± 0.011,0.451 ± 0.11,0.402 ± 0.067,0.222 ± 0.043,0.265 ± 0.025,0.462 ± 0.024,0.4092 ± 0.0021,0.304 ± 0.0053
COc1cc(C)c(/C=C/C(C)=C/C=C/C(C)=C/C(=O)O)c(C)c1C [Acitretin],0.227 ± 0.0077,0.137 ± 0.015,0.145 ± 0.0072,0.153 ± 0.0019,0.1772 ± 0.00061,0.34 ± 0.0082,0.369 ± 0.0094,0.199 ± 0.02
CC(C)[N+](C)(CCOC(=O)C1c2ccccc2Oc2ccccc21)C(C)C [Propantheline bromide],0.169 ± 0.0072,0.233 ± 0.051,0.417 ± 0.047,0.156 ± 0.011,0.17 ± 0.0089,0.644 ± 0.057,0.406 ± 0.011,0.32773 ± 0.00025
CCOc1cc(CC(=O)N[C@@H](CC(C)C)c2ccccc2N2CCCCC2)ccc1C(=O)O [Repaglinide],0.185 ± 0.0042,0.282 ± 0.03,0.247 ± 0.032,0.168 ± 0.014,0.201 ± 0.031,0.482 ± 0.005,0.4 ± 0.0047,0.306 ± 0.014
CSc1ccc2c(c1)C(N1CCN(C)CC1)Cc1ccccc1S2 (stereo not drawn) [Methiothepin maleate],0.0405 ± 0.00044,0.0562 ± 0.0036,0.0503 ± 0.0057,0.0514 ± 0.00083,0.0485 ± 0.00094,0.04833 ± 0.00021,0.293 ± 0.21,0.0516 ± 0.00053
Cc1cccc(CN2CCN(C(c3ccccc3)c3ccc(Cl)cc3)CC2)c1 (stereo not drawn) [Meclozine dihydrochloride],0.278 ± 0.0073,0.207 ± 0.024,0.242 ± 0.0061,0.209 ± 0.0042,0.247 ± 0.021,0.427 ± 0.021,0.428 ± 0.031,0.143 ± 0.0093
C[N+](C)(CCOc1ccccc1)Cc1ccccc1.O=C([O-])c1cc2ccccc2cc1O [Bephenium hydroxynaphthoate],0.175 ± 0.0073,0.486 ± 0.047,0.365 ± 0.069,0.176 ± 0.046,0.216 ± 0.019,0.509 ± 0.023,0.381 ± 0.016,0.263 ± 0.0088
C[C@H](Cc1cc2c(c(C(N)=O)c1)N(CCCO)CC2)NCCOc1ccccc1OCC(F)(F)F [Silodosin],0.1773 ± 0.001,0.302 ± 0.092,0.474 ± 0.012,0.201 ± 0.02,0.206 ± 0.033,0.442 ± 0.056,0.407 ± 0.011,0.329 ± 0.018
CCOC(=O)[C@H](CCc1ccccc1)N[C@H]1CCc2ccccc2N(CC(=O)O)C1=O [Benazepril HCl],0.245 ± 0.011,0.293 ± 0.042,0.36 ± 0.066,0.198 ± 0.0085,0.24 ± 0.038,0.559 ± 0.042,0.0476 ± 0.0029,0.331 ± 0.015
Nc1ccc(S(=O)(=O)Nc2nccs2)cc1 [Sulfathiazole],0.244 ± 0.013,0.377 ± 0.045,0.384 ± 0.032,0.197 ± 0.012,0.199 ± 0.025,0.5194 ± 0.0026,0.422 ± 0.013,0.343 ± 0.02
CC[C@H](C)C(=O)O[C@H]1C[C@H](O)C=C2C=C[C@H](C)[C@H](CC[C@@H](O)C[C@@H](O)CC(=O)O)[C@H]21 [Pravastatin],0.229 ± 0.013,0.323 ± 0.015,0.37 ± 0.059,0.209 ± 0.0069,0.225 ± 0.025,0.455 ± 0.03,0.4188 ± 0.0036,0.337 ± 0.026
Nc1ccn([C@@H]2O[C@H](CO)[C@@H](O)C2(F)F)c(=O)n1 [Gemcitabine],0.1523 ± 0.0014,0.137 ± 0.0051,0.133 ± 0.0042,0.157 ± 0.0053,0.177 ± 0.035,0.51 ± 0.05,0.321 ± 0.018,0.217 ± 0.0091
COc1ccc2[nH]c([S+]([O-])Cc3ncc(C)c(OC)c3C)nc2c1 (stereo not drawn) [Omeprazole],0.19 ± 0.0022,0.298 ± 0.04,0.388 ± 0.025,0.167 ± 0.0081,0.1748 ± 0.0014,0.409 ± 0.01,0.399 ± 0.016,0.263 ± 0.018
"CC(O)(P(=O)(O)O)P(=O)(O)O [Etidronic acid, disodium salt]",0.261 ± 0.021,0.474 ± 0.015,0.426 ± 0.068,0.216 ± 0.003,0.26 ± 0.015,0.578 ± 0.046,0.415 ± 0.021,0.261 ± 0.056
